# “And” between values parts separate entries of the source, which are not always exact repeats. Identical values can stand only once. Records with an inconclusive call do not appear. A call without a number means that no potency is given here. A structure can be active in one record and inactive in another. The source made the active and inactive calls. Unless noted, calls come from the whole dose curve; as a rule, active = well fitted curve in the direction sought with a large enough effect in the repeat runs; inconclusive = weak or mixed curves; inactive = no such curve, though single readings can be large; an effect the other way counts as inactive or inconclusive.
# Key:
# [1] = qHTS assay to identify small molecule antagonists of the sonic hedgehog signaling (Shh) pathway (AID 1259369; calls by dose curve; note: nearly all actives have a fitted effect of over 45% in size; note: potency is the fitted concentration of half-maximal effect)
# Outline: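 NIH/3T3-derived 3T3Gli1-Luc cells with stably integrated Gli1-Luc reporter were preincubated 4hr at 37 C, then given compounds in DMSO plus Shh conditioned medium and incubated 24hr. Firefly luciferase luminescence read after 30min reagent at room temperature.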
# [2] = qHTS assay to identify small molecule agonists of the androgen receptor (AR) signaling pathway in the presence of an antagonist - cell viability counter screen (AID 1259379); note: nearly all actives have a fitted effect of over 25% in size; note: potency is the fitted concentration of half-maximal effect
# Outline: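 MDA-kb2 human breast carcinoma cells (stable MMTV-luciferase, AR/GR responsive) were seeded 3,000 cells/well, pre-incubated 5 hr at 37C without CO2, then given 3.0uM nilutamide and compounds at 15 concentrations for 16 hr. Viability was read by CellTiter-Fluor fluorescence.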
# [3] = qHTS assay to identify small molecule agonists of the estrogen receptor beta (ER-beta) signaling pathway - cell viability counter screen (AID 1259380); note: nearly all actives have a fitted effect of over 30% in size; note: potency is the fitted concentration of half-maximal effect
# Outline: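 ER-beta-UAS-bla HEK293T cells in medium with 2% charcoal-stripped FBS were preincubated 6 hr at 37C, dosed with compound in DMSO for 16 hr, then after the bla read, CellTiter-Glo was added for 30 min at room temperature; luminescence recorded.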
# [4] = qHTS assay to identify small molecule antagonists of the estrogen receptor beta (ER-beta) signaling pathway - cell viability counter screen (AID 1259382); note: nearly all actives have a fitted effect of over 55% in size; note: potency is the fitted concentration of half-maximal effect
# Outline: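 ER-beta-UAS-bla HEK293T cells (2,000/well, 2% charcoal-stripped FBS) were pre-incubated 6 hr at 37C, then given compound plus 1nM final 17-beta-estradiol for 16 hr. Viability was read in the same wells by CellTiter-Glo luminescence after 30 min at room temperature.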
# [5] = target: Estrogen receptor beta (Homo sapiens) (UniProt Q92731); assay: qHTS assay to identify small molecule agonists of the estrogen receptor beta (ER-beta) signaling pathway (AID 1259377; active = well fitted activation curve with a large enough effect in the signal ratio in the repeat runs, not every such curve was filed as active; the % refers to the signal ratio)
# Outline: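 Read-out: beta-lactamase FRET fluorescence. Cell line: ER-beta-UAS-bla HEK293T in 2% charcoal-stripped FBS. Exposure: 16 hr at 37C. Substrate step: 2 h at room temperature.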
# [6] = target: Estrogen receptor beta (Homo sapiens) (UniProt Q92731); assay: qHTS assay to identify small molecule antagonists of the estrogen receptor beta (ER-beta) signaling pathway (AID 1259378; active = well fitted inhibition curve with a large enough effect in the signal ratio in the repeat runs, not every such curve was filed as active; the % refers to the signal ratio; note: potency is the fitted concentration of half-maximal effect)
# Outline: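 ER-beta-UAS-bla HEK293T (GripTite) cells in 2% charcoal-stripped FBS medium were preincubated 6 hr at 37C, dosed with compound, then stimulated with 1 nM E2 (final) for 16 hr; beta-lactamase reporter read by B/G FRET fluorescence after 2 hr substrate loading.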
# [7] = target: Estrogen receptor (Homo sapiens) (UniProt P03372); assay: qHTS assay to identify small molecule agonists of the estrogen receptor alpha (ER-alpha) signaling pathway in the presence of an antagonist (AID 1259383; calls by dose curve; note: top concentration of the series differs between compounds; nearly all actives have a fitted effect of over 15% in size)
# Outline: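 VM7Luc4E2 cells (endogenous full-length ER-alpha, 4×ERE-luciferase) were precultured 5 days in phenol red-free medium with 10% charcoal-stripped FBS, given 10.0nM ICI-182,780 (final), then treated with compounds at 15 concentrations for 22hr at 37C; luminescence read with ONE-Glo.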
# [8] = qHTS assay to identify small molecule agonists or antagonists of the thyroid stimulating hormone receptor (TSHR) signaling pathway - wild type cell line counter screen (AID 1259384; calls by dose curve; note: potency is the fitted concentration of half-maximal effect)
# Outline: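 Wild-type HEK293 cells were plated 18 h at 37 C/5% CO2, pin-dosed with compound plus Ro20-1724 medium, held 30 min at room temperature, then given cAMP-d2 and anti-cAMP-cryptate; fluorescence was read after 1 h. Fifteen concentrations, triplicate.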
# [9] = target: Thyrotropin receptor (Homo sapiens) (UniProt P16473); assay: qHTS assay to identify small molecule antagonists of the thyroid stimulating hormone receptor (TSHR) signaling pathway (AID 1259385; calls by dose curve; note: nearly all actives have a fitted effect of over 20% in size; note: potency is the fitted concentration of half-maximal effect)
# Outline: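 TSHR-HEK293 cells were plated and held 18 h at 37C/5% CO2, then given compound plus Ro20-1724 and stimulated with TSH at 1.5 ng/mL final. After 30 min at room temperature, cAMP was detected with cAMP-d2/anti-cAMP-cryptate (1 h) by fluorescence.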
# [10] = target: Androgen receptor (Homo sapiens) (UniProt P10275); assay: qHTS assay to identify small molecule agonists of the androgen receptor (AR) signaling pathway in the presence of an antagonist (AID 1259381; calls by dose curve; note: nearly all actives have a fitted effect of over 15% in size)
# Outline: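 MDA-kb2 human breast carcinoma cells carrying an MMTV-luciferase reporter (AR- and GR-responsive) were treated with compounds at 15 concentrations plus 3.0uM final nilutamide for 16hr at 37C without CO2; luminescence was read after ONE-Glo addition.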
# Sequence of Thyrotropin receptor (Homo sapiens) (P16473 whole entry, looked up): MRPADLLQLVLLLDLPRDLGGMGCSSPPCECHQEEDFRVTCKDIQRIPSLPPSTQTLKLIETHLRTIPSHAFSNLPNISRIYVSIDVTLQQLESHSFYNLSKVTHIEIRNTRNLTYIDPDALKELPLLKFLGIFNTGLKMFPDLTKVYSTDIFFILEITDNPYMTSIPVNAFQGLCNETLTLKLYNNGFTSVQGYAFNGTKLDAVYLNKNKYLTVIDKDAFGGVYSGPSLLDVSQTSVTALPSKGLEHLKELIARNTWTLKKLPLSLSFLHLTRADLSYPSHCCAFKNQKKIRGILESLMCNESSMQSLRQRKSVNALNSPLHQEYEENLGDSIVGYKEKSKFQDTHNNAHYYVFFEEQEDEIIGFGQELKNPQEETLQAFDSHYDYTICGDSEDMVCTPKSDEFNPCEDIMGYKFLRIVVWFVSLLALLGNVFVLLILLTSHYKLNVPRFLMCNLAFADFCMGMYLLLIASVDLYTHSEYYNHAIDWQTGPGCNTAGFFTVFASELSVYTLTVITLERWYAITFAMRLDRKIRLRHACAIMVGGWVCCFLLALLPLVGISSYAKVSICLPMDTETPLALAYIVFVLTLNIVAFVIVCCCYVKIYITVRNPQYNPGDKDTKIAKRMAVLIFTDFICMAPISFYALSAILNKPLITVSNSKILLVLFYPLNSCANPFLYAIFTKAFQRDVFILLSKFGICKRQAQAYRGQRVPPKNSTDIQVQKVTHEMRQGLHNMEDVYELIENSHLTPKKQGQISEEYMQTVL
# Sequence of Estrogen receptor (Homo sapiens) (P03372 whole entry, looked up): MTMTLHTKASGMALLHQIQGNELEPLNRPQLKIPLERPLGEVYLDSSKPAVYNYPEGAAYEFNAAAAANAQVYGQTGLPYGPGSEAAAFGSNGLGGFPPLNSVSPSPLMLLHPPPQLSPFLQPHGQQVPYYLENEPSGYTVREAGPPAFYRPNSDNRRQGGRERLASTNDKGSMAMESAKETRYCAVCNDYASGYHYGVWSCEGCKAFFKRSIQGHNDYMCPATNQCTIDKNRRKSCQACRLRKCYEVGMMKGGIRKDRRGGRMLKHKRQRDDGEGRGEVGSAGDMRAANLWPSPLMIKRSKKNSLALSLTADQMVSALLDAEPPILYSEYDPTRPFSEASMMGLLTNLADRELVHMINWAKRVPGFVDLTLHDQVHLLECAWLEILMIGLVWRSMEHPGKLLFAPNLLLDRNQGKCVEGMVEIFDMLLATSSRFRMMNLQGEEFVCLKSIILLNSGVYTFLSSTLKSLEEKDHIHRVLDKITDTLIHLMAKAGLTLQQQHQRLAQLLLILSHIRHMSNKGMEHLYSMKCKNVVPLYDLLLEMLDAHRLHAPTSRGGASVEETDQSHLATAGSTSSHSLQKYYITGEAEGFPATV
# Sequence of Androgen receptor (Homo sapiens) (P10275 whole entry, looked up): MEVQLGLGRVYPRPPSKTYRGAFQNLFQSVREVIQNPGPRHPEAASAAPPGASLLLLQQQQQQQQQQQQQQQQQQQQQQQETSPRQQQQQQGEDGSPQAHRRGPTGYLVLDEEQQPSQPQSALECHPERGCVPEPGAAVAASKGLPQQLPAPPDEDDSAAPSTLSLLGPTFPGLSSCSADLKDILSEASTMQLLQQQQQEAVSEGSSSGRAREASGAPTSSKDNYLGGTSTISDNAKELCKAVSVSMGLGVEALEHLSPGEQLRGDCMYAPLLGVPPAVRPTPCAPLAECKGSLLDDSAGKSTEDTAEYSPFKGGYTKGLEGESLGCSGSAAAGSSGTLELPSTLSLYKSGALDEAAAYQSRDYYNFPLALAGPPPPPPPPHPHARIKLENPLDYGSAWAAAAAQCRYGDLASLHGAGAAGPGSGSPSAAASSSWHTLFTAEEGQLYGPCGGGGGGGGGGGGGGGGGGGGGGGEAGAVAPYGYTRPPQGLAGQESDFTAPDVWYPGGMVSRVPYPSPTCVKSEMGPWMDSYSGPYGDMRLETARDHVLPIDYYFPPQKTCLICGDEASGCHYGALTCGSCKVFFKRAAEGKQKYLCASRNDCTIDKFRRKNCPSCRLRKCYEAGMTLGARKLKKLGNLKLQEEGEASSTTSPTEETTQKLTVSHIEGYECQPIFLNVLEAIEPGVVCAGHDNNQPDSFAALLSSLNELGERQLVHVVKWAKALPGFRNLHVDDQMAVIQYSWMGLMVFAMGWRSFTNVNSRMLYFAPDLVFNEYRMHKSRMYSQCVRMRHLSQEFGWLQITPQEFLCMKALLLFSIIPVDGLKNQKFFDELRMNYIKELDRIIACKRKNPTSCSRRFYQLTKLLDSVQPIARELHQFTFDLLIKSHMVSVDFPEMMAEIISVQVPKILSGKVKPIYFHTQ
# Sequence of Estrogen receptor beta (Homo sapiens) (Q92731 whole entry, looked up): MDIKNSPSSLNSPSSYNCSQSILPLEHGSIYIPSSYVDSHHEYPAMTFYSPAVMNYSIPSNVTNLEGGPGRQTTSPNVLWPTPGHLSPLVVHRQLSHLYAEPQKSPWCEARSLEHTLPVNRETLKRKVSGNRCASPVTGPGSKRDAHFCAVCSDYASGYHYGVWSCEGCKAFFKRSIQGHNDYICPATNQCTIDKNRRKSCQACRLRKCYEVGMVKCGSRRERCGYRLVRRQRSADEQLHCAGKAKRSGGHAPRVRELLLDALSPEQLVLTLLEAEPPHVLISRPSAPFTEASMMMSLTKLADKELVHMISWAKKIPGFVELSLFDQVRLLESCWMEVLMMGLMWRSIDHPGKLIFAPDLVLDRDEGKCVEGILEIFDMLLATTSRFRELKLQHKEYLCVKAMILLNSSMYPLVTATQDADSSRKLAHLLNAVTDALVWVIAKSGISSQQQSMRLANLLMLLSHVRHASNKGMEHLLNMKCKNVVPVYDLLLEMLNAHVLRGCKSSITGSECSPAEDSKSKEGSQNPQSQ
SMILES,Potency [1],Potency [2],Potency [3],Potency [4],outcome [5],Potency [6],Potency [7],Potency [8],Potency [9],outcome [10]
O=C(O)c1ccccc1O,inactive,inactive,inactive,inactive,,,,,,
CCCCn1cc[n+](C)c1,inactive,inactive,inactive,inactive,,,,,,
OCCOc1ccccc1,inactive,inactive,inactive,inactive,inactive,inactive,inactive,inactive,inactive,
O=[N+]([O-])c1ccccc1O,inactive,inactive,inactive,inactive,inactive,inactive,,,,
CC(=O)[O][Hg][c]1ccccc1,121 nM (active) and 61.1 nM (active) and 8.4 nM (active),4.29 µM (active) and 6.86 µM (active) and 7.5 µM (active),1.92 µM (active) and 3.86 µM (active) and 5.31 µM (active),3.04 µM (active) and 4.33 µM (active) and 8.41 µM (active),,3.44 µM (active),inactive,2.07 µM (active) and 5.88 µM (active) and 4.92 µM (active),60.6 µM (active) and 68.6 µM (active),inactive
O=C(O)CCl,inactive,inactive,inactive,inactive,inactive,inactive,,inactive,inactive,
CCCC[n+]1cccc(C)c1,inactive,inactive,inactive,inactive,,,,,,
CC(Cl)(Cl)C(=O)O,inactive,inactive,inactive,inactive,inactive,inactive,inactive,inactive,inactive,
CCCCCC[n+]1ccccc1,13.8 µM (active) and 17.3 µM (active) and inactive,inactive,inactive,inactive,,,,,,
CCOP(=S)(OCC)Oc1ccc2c(C)c(Cl)c(=O)oc2c1,13.8 µM (active),inactive,inactive,inactive,inactive,,,inactive,inactive,
CCCC[n+]1ccccc1C,inactive,inactive,inactive,inactive,,,,,,
C[C@]12CCC(=O)C=C1CC[C@@H]1[C@@H]2CC[C@]2(C)C(=O)CC[C@@H]12,15.1 µM (active) and 13.7 µM (active) and inactive,inactive,53.5 µM (active) and 54.5 µM (active),47.7 µM (active) and inactive,inactive,inactive,inactive,inactive,inactive,
Nc1ccc(-c2ccc(N)cc2)cc1,inactive,inactive,inactive,inactive,inactive,inactive,inactive,inactive,,
CCC(=O)C(CC(C)N(C)C)(c1ccccc1)c1ccccc1 (stereo not given),24.4 µM (active) and inactive,inactive,54.7 µM (active),inactive,inactive,inactive,inactive,inactive,inactive,inactive
O=S(=O)(O)O,inactive,inactive,inactive,inactive,,,,,,
Cc1cc(Cl)ccc1OCC(=O)O,inactive,inactive,inactive,inactive,,,inactive,inactive,inactive,inactive
CC[N+]1(C)CCCC1,39.5 µM (active) and inactive,inactive and 61.3 µM (active),inactive,inactive,,,,,,
O=c1nc(O)n(Cl)c(=O)n1Cl,inactive,inactive,inactive,inactive,,,,,,
CCNc1nc(Cl)nc(NCC)n1,2.16 µM (active) and inactive,inactive,inactive,inactive,inactive,inactive,inactive,inactive,inactive,
COc1ccccc1N,inactive,inactive,inactive,inactive,,,,,,
O=C(O)CC(O)(CC(=O)O)C(=O)O,inactive,inactive,inactive,inactive,,,,,,
COP(=O)(OC)OC=C(Cl)Cl,inactive,inactive,inactive,inactive,inactive,inactive,inactive,,,
CNC,inactive,inactive,inactive,inactive,,,,,,
Nc1ccc(-c2ccc(N)c(Cl)c2)cc1Cl,2.74 µM (active) and 1.01 µM (active),inactive and 54.5 µM (active),30.6 µM (active),61.1 µM (active),,25.5 µM (active) and 30.6 µM (active),inactive,inactive,inactive and 57 µM (active),
N#CS,inactive,inactive,inactive,inactive,,,,,,
CCn1cc[n+](C)c1C,inactive,inactive,inactive,inactive,,,,,,
O=c1[nH]c(=O)n(Cl)c(=O)n1Cl,inactive,inactive,inactive,inactive,,,,,,
CCCCn1cc[n+](C)c1C,inactive,inactive,inactive,inactive,,,,,,
CCCCCCn1cc[n+](C)c1,7.74 µM (active) and 89.9 nM (active),50.5 µM (active) [middle of 6 runs],inactive,inactive,,,,,,
COCC(=O)N(c1c(C)cccc1C)C(C)C(=O)OC (stereo not given),inactive,inactive,inactive,inactive,inactive,inactive,inactive,inactive,inactive,

# Reference: PubChem BioAssay (Tox21)
